Compounds with a hit are over-represented: about 2.8% of the library has one in this group of screens.
Pol eta inh-1 = DNA polymerase eta (human) inhibition; Q9Y253; recombinant Pol eta, fluorescent DNA replication assay; Potency, µM (titrated, usually from 114 µM), inactives show top-dose activity change, negative = inhibition, hits mostly inhibitors; 390,000 tested, 1.2% active; further: potency means the concentration at half of the fitted maximal effect; on the % scale 0 is the no-effect control and ±100 the full control effect
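Fluorescent replication assay: 50 nM final substrate added after a 15 min room-temperature compound preincubation with 10 nM enzyme. Signal taken at 0 min and again at 10 min.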
WRN inhibitor = blocks human WRN helicase. WRN helicase unwinding, fluorescent forked duplex, kinetic. Potency, µM (highest dose often 114 µM), without a hit: top-dose activity change, negative = inhibition, actives largely listed as inhibitors. 360,000 tested, 0.46% active. AID 651768; further: potency means the concentration at half of the fitted maximal effect; on the % scale 0 is the no-effect control and ±100 the full control effect; nearly all actives have a fitted effect of over 55% in size
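Screening of the MLSMR collection measured strand separation of a quenched forked DNA duplex (100 nM) by 20 nM WRN with 2 mM ATP, all final. Compounds were preincubated with enzyme 15 min at room temperature.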
Pol kappa inh-1 = inhibitors of human DNA polymerase kappa; 400,000 tested, 0.53% active; AID 588579; Q9UBT6; purified Pol kappa, fluorescent DNA synthesis assay, 10 min; Potency, µM (series often up to 107 µM), for the others: at the top dose activity, negative = inhibition, most hits filed as inhibitors; further: potency means the concentration at half of the fitted maximal effect; on the % scale 0 is the no-effect control and ±100 the full control effect
Target sequence (Q9UBT6 whole entry, looked up): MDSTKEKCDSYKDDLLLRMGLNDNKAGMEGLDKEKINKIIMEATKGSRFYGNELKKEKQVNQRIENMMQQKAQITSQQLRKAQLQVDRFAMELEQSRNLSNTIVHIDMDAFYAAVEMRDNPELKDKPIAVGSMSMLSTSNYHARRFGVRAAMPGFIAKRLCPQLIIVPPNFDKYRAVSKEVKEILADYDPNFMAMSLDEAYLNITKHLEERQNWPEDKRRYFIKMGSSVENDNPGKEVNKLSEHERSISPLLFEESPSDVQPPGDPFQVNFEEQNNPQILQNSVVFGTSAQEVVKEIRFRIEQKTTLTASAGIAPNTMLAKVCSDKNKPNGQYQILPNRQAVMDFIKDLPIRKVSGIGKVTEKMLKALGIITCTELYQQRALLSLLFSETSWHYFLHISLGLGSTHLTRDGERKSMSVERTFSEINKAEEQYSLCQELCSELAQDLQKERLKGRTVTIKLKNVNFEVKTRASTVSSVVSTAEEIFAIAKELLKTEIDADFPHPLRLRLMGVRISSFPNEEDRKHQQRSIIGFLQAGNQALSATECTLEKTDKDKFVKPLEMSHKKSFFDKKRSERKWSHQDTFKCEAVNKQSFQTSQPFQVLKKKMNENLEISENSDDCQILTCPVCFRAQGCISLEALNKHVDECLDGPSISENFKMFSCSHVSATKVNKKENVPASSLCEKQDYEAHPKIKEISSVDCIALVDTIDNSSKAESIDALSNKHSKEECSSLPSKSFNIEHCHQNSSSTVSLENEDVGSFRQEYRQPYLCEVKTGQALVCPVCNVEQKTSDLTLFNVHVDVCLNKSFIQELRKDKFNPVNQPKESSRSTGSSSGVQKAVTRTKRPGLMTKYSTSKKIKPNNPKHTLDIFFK
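First, compounds were pin-transferred onto 10 nM Pol kappa. After 15 min at room temperature, substrate was added to 50 nM final. Fluorescence was then measured kinetically at 0 and 10 min.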
PI5P4Ka inh = blocks human PI5P4K alpha kinase activity | P48426 | PI5P4Kalpha enzyme, ADP-Glo luminescence, 60 min; active compounds read low | max response, % | 330,000 tested, 1.2% active; active means max response of -50% or lower; inconclusive means between -30% and -50%; inactive means -30% or higher; further: value at the top dose of about 77 µM; on the % scale 0 is the no-effect control and ±100 the full control effect
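qHTS, 1536-well: enzyme/substrate mix, compound by pin tool, 5 microM ATP final; RT 60 min; ADP-Glo reagents 1 (45 min) then 2 (30 min); luminescence.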
POLB inh = inhibitors of human DNA polymerase beta; P06746; Pol beta primer extension/strand displacement, fluorescence kinetic; 340,000 tested, 1.3% active; Potency, µM (series often up to 114 µM), for inactives: top-dose activity change, negative = inhibition, most hits filed as inhibitors; further: potency means the concentration at half of the fitted maximal effect; on the % scale 0 is the no-effect control and ±100 the full control effect
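Kinetic readout of DNA synthesis with strand displacement by Pol beta. Compound and 10 nM enzyme sit 15 min at room temperature; 50 nM substrate starts the reaction, read immediately and at 10 min.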
POLI inh = inhibitors of human DNA polymerase iota; AID 588590; Q9UNA4; 390,000 tested, 1% active; Pol iota fluorescent replication assay, 10 min; Potency, µM (series often up to 115 µM), inactives show top-dose activity, negative = inhibition, hits mostly inhibitors; further: potency means the concentration at half of the fitted maximal effect
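Pol iota at 10 nM preincubated 15 min with compounds at room temperature; reaction started with fluorescent substrate, 50 nM final. Fluorescence read kinetically at 0 and 10 min; buffer-only wells as negative control.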
GALK confirm = confirmation of human galactokinase (GALK) inhibitors; AID 2015; Potency, µM (doses to about 115 µM), without a hit: at the highest dose activity, negative = inhibition, actives largely listed as inhibitors; 150 tested, 70% active; purified GALK, Kinase-Glo ATP depletion luminescence; shares compounds with Pol eta inh-1
GALK redox cs = counter-screen for GALK inhibitors: redox cycling H2O2 generation. AID 2035. Phenol red-HRP H2O2 redox cycling, absorbance 600 nm. shares compounds with Pol eta inh-1. Potency, µM (highest dose often 115 µM), for the others: at the highest dose activity change, negative = H2O2 signal, most hits filed as inhibitors. 150 tested, 40% active
HEK293 tox = counter-screen for GALK inhibitors: HEK293 cell cytotoxicity. shares compounds with Pol eta inh-1. HEK-293 viability, ATP luminescence (CellTiter-Glo), 24/48 h. Potency, µM (titrated, usually from 46.1 µM), for inactives: at the top dose activity change, negative = cytotoxicity, most hits filed as inhibitors. 170 tested, 10% active; further: potency means the concentration at half of the fitted maximal effect; on the % scale 0 is the no-effect control and ±100 the full control effect
Pol kappa inh-2 = confirmation of human DNA polymerase kappa inhibitors; shares compounds with Pol eta inh-1; purified Pol-kappa, fluorescent strand-displacement substrate; Potency, µM, hits mostly inhibitors; 920 tested, 76% active; further: potency means the concentration at half of the fitted maximal effect
Pol eta inh-2 = Pol eta (human) inhibition, cherry-pick confirmation | shares compounds with Pol eta inh-1 | 2,600 tested, 64% active | Pol eta primer extension, TAMRA/BHQ fluorescence, 10 min | Potency, µM, hits mostly inhibitors; further: potency means the concentration at half of the fitted maximal effect
* = called active by the depositor; ? = inconclusive; / = not tested or not shown; [ ] = dose if it differs, or a comment. Unless noted, the call rests on the fitted dose curve; in most records, active means well fitted curve in the direction sought with a large enough effect; inconclusive means small, poorly fitted or top-dose-only effect, or another doubt; inactive means no such curve, though single readings can be large; an effect the other way counts as inactive or inconclusive.

SMILES	Pol eta inh-1	WRN inhibitor	Pol kappa inh-1	PI5P4Ka inh	POLB inh	POLI inh	Pol eta inh-2	others
O=C(C[n+]1cccc(Br)c1)c1cccc([N+](=O)[O-])c1	/	/	-5%	/	/	21%	/
CCOC(=O)C1(C)CCCN1C(=O)c1ccc(OC)c(F)c1 (stereo not drawn)	/	3%	/	-2	/	/	/
O=S(=O)(Nc1nc(-c2ccco2)c(-c2ccco2)s1)c1ccc(F)cc1F	28µM*	?	/	?	/	/	?	Pol kappa inh-2=?
O=C1CN(C(=O)COC(=O)c2ccc([N+](=O)[O-])s2)c2ccccc2N1	22µM*	-1%	-11%	6	/	?	?
COc1cc2c(cc1[N+](=O)[O-])-c1ccc([N+](=O)[O-])cc1C2=NNC(N)=S	10µM*	-26%	/	-59*	/	/	/	Pol kappa inh-2=67*
CCN(CC(=O)Nc1ccc(NC(C)=O)cc1)C(=O)CSc1ncnc2sc(C)c(C)c12	?	-3%[11.6 µM]	-18%	?	/	?	?
O=C1C=C(c2ccc3cc[nH]c3c2)C[C@@H](c2ccc3c(c2)OCO3)C1	22µM*	?	79µM*	?	/	14µM*	76*
COc1ccc(CNc2nc(-c3ccco3)nn2S(=O)(=O)c2ccc3ccccc3c2)cc1OC	-18%	/	-9%	/	-9%	3%	/
CCC(C)(C)C1CCc2c(sc(NC(=O)c3ccccc3C(=O)O)c2C#N)C1 (stereo not drawn)	?	-35%	-33%	?	-34%	26%	/	Pol kappa inh-2=?
CCS(=O)(=O)C1=NN2C(=N)/C(=C\c3ccc(OC(=O)c4ccco4)c(Br)c3)C(=O)N=C2S1	/	/	/	/	89µM*	/	/	GALK confirm=30µM*;GALK redox cs=0%;HEK293 tox=-10%
Cc1ccc(-c2nc3c(c(SCC(=O)N4CCOCC4)n2)Cc2c(CO)cnc(C)c2O3)cc1	?	-1%[11.6 µM]	-20%	-6	-30%	79µM*	?
O=C(O)CNc1ccccc1C(=O)O	20µM*	-4%[11.6 µM]	-66%	8	-80%	?	60*
COc1ccccc1/C=C/c1nc2ccccc2s1	/	/	-7%	/	/	-9%	/
COc1ccc(C(=O)OCc2cc(=O)n3nc(-c4cccs4)sc3n2)cc1	?	/	-7%	/	?	?	?
Cc1[nH]n(-c2ccccc2)c(=O)c1N=Nc1ccc2c(c1)OCCO2	1%	2%	-9%	16	?	6%	/
COc1ccc(OC)c(NC(=O)Cn2nc3c(cc2=O)CCCC3)c1	-6%	/	-16%	/	25%	20%	/
Nc1c(C(=O)NCc2ccco2)sc2nc3c(cc12)C(=O)CCC3	32µM*	?	?	/	32µM*	?	54*
O=C(O)c1ccccc1C1=Nc2ccc(O)cc2Oc2cc(O)ccc21	?	?	-20%	?	50µM*	40µM*	/	Pol kappa inh-2=?

Screening data deposited in PubChem BioAssay by National Center for Advancing Translational Sciences (NCATS).
